Results filed as inconclusive are left out. A call without a number means that no potency is given here. Values without a mark were called inactive. Calls of active or inactive are those of the source. Unless noted, the call rests on the fitted dose curve.
What was measured:
[1] = qHTS assay to identify small molecule agonists of the vitamin D receptor (VDR) signaling pathway - cell viability counter screen (AID 743224; active means well fitted cell-killing curve with a large enough effect in the repeat runs; further: series mostly up to about 63 µM; nearly all actives have a fitted effect of over 50% in size)
Method in brief: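 Counter screen for cytotoxicity: VDR-bla cells at 2,000 cells/well, 16 h compound exposure, then CellTiter-Glo luminescence after the beta-lactamase measurement.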

[2] = qHTS assay to identify small molecule antagonists of the vitamin D receptor (VDR) signaling pathway - cell viability counter screen (AID 743225; active means well fitted cell-killing curve with a large enough effect in the repeat runs; further: nearly all actives have a fitted effect of over 50% in size)
Method in brief: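 HEK293T VDR-bla; cpd + 1a,25-(OH)2D3 3 nM final, 16 h 37C/5% CO2; B/G FRET substrate 2 h RT; then CellTiter-Glo 30 min RT, luminescence.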

[3] = qHTS assay to identify small molecule agonists of the NFkB signaling pathway - cell viability counter screen (AID 1159515); further: series mostly up to about 61 µM; nearly all actives have a fitted effect of over 55% in size
Method in brief: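 Counter screen run alongside the NFkB-bla agonist assay: ME-180 reporter cells exposed to compounds for 5 hr, then lysed with CellTiter-Glo in the same wells. Luminescence, read after 30 min, reflects viable cells.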

[4] = qHTS assay to identify small molecule agonists of the endoplasmic reticulum stress response signaling pathway (AID 1159516; active means well fitted activation curve with a large enough effect in the signal ratio in the repeat runs, not every such curve was filed as active; the % refers to the signal ratio)
Method in brief: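 For this screen, HeLa cells stably carrying beta-lactamase under the ER stress response element received test compounds, positive controls or DMSO for 5 hr at 37 C; B/G FRET substrate was then added and dual-wavelength emission recorded.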

[5] = qHTS assay to identify small molecule agonists of the endoplasmic reticulum stress response signaling pathway - cell viability counter screen (AID 1159517); further: series mostly up to about 61 µM; nearly all actives have a fitted effect of over 50% in size
Method in brief: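 Cpd-treated ESRE-bla HeLa (5 hr, 37 C) → LiveBLAzer 2 hr RT → CellTiter-Glo 30 min RT → luminescence.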

[6] = qHTS assay to identify small molecule antagonists of the retinoid-related orphan receptor gamma (ROR-gamma) signaling pathway - cell viability counter screen (AID 1159520; active means well fitted cell-killing curve with a large enough effect in the repeat runs; further: nearly all actives have a fitted effect of over 50% in size; further: potency means the concentration at half of the fitted maximal effect)
Method in brief: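 Tet-on ROR gamma CHO cells (1,000/well) were plated 4 hr, given compounds in DMSO for 2 hr at 37 C, then induced with 1 uM final doxycycline for 16 hr. Viability was read as ATP by CellTiter-Glo luminescence after 30 min.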

[7] = qHTS assay to identify small molecule agonists of the AP-1 signaling pathway - cell viability counter screen (AID 1159525); further: nearly all actives have a fitted effect of over 55% in size
Method in brief: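 Each titration point was normalised to DMSO and tetra n-octyl ammonium bromide controls. The read was Cell Titer Glo luminescence after 30 min at RT, following 5 h compound exposure of ME-180 AP-1-bla cells at 37 °C.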

[8] = qHTS assay to identify small molecule agonists of the AP-1 signaling pathway (AID 1159526); further: potency means the concentration at half of the fitted maximal effect
[9] = molecular target: Retinoic acid receptor RXR-alpha (Homo sapiens) (UniProt P19793); assay: qHTS assay to identify small molecule agonists of the RXR signaling pathway (AID 1159527); further: nearly all actives have a fitted effect of over 35% in size
Method in brief: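 Cells plated at 2,000/well, rested 5 hr at 37 C, pin-dosed with DMSO compound solutions, incubated 16 hr, then loaded with B/G FRET substrate for 2 hr at RT before dual-emission fluorescence reading.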

Sequence of Retinoic acid receptor RXR-alpha (Homo sapiens) (P19793 whole entry, looked up): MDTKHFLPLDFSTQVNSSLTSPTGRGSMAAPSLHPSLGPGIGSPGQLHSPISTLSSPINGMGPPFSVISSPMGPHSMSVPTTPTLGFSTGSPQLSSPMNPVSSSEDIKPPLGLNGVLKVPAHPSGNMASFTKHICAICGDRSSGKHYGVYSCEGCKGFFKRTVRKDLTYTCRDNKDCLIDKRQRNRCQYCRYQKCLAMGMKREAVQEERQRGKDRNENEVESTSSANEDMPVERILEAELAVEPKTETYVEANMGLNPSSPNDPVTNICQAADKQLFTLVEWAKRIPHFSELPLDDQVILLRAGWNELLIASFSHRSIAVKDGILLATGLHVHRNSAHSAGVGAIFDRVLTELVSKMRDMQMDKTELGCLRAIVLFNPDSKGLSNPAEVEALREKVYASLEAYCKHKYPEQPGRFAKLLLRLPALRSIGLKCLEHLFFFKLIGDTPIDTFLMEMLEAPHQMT

| SMILES | Potency [1] | Potency [2] | Potency [3] | Potency [4] | Potency [5] | Potency [6] | Potency [7] | Potency [8] | Potency [9] |
| --- | --- | --- | --- | --- | --- | --- | --- | --- | --- |
| CCN(CC)CCOC(=O)C(Cc1cccc2ccccc12)CC1CCCO1 (stereo not drawn) | inactive | inactive | inactive | inactive | inactive | inactive | inactive | 21.3 µM (active) |  |
| CCCCO | inactive | inactive | inactive | inactive | inactive | inactive | inactive | inactive |  |
| S=C([S-])NCCNC(=S)[S-].[Mn+2] | inactive | inactive | inactive | inactive | inactive | inactive | inactive | inactive |  |
| CC(C)OC(=O)C(C)N(C(=O)c1ccccc1)c1ccc(F)c(Cl)c1 (stereo not drawn) | inactive |  | inactive | inactive | inactive | inactive | inactive | inactive |  |
| C/C=C/C=C/CO | inactive | inactive | inactive | inactive | inactive | inactive | inactive | inactive |  |
| CC1=CCCC(C)(C)C12CCC(C)O2 (stereo not drawn) | inactive | inactive | inactive | inactive | inactive | inactive | inactive | inactive |  |
| O=C(Cl)c1cc(C(=O)Cl)cc(C(=O)Cl)c1 | inactive |  | inactive | inactive | inactive | 61.1 µM (active) | inactive | inactive |  |
| CC(C)O.CC(C)O.CCOC(=O)/C=C(\C)O.CCOC(=O)/C=C(\C)O.[Ti] | inactive | inactive | inactive | inactive | inactive | inactive | inactive | inactive | inactive |
| CNC(=O)CN(CCN(CCN(CC(=O)[O-])CC(=O)NC)CC(=O)[O-])CC(=O)[O-].O.[Gd+3] | inactive | inactive | inactive | inactive | inactive | inactive | inactive | inactive |  |
| CCO[C@H](Cc1ccc(OCCc2ccc(OS(C)(=O)=O)cc2)cc1)C(=O)O | inactive | inactive | inactive | inactive | inactive | inactive | inactive | inactive |  |
| COc1ccc(C)cc1[N+](=O)[O-] | inactive | inactive | inactive | inactive | inactive | inactive | inactive | inactive |  |
| CC1=CC[C@H](C(C)C)C=C1 | inactive |  | inactive | inactive | inactive | inactive | inactive | inactive |  |
| O=C(O)c1nc(Cl)c(Cl)c(Cl)c1Cl | inactive |  | inactive | inactive | inactive | inactive | inactive | inactive |  |
| OC(C#CCN1CCCC1)(c1ccccc1)c1ccccc1 | inactive | inactive | inactive | inactive | inactive | inactive | inactive | 16.9 µM (active) | inactive |
| c1cc(CCCc2ccncc2)ccn1 | inactive | inactive | inactive | inactive | inactive | inactive | inactive | inactive |  |
| CCc1cc(C2=C(C(=O)O)N(c3ccccc3C(F)(F)F)S(=O)(=O)c3ccccc32)cc2c1OCO2 | inactive | inactive | inactive | inactive | inactive | inactive | inactive | inactive |  |
| CC(=O)c1cccc([N+](=O)[O-])c1 | inactive | inactive | inactive | inactive | inactive | inactive | inactive | inactive |  |
| CCCC(=O)Nc1ccc(O)c(C(C)=O)c1 | inactive | inactive | inactive | inactive | inactive | inactive | inactive | inactive | inactive |
| O=C(O)c1ccco1 | inactive |  | inactive | inactive | inactive | inactive | inactive | inactive |  |
| O=[N+]([O-])c1cccc(S(=O)(=O)O)c1 | inactive | inactive | inactive | inactive | inactive | inactive | inactive | inactive |  |
| O=C1c2ccccc2S(=O)(=O)N1CCCCN1CCN(c2ncccn2)CC1 | inactive | inactive | inactive | inactive | inactive | inactive | inactive | inactive |  |
| CC(=O)[O][Al] | inactive | inactive | inactive | inactive | inactive | inactive | inactive | inactive |  |
| CCN(CC)CCNC(=O)c1cc(Br)c(N)cc1OC | inactive | inactive | inactive | inactive | inactive | inactive | inactive | inactive |  |
| O=C1C(O)=C(O)C(=O)C(O)=C1O | inactive | inactive | inactive | inactive | inactive | inactive | inactive | inactive | inactive |
| CCC(=O)O[C@]1(C(=O)CCl)[C@@H](C)C[C@H]2[C@@H]3CCC4=CC(=O)C=C[C@]4(C)[C@@]3(F)[C@@H](O)C[C@@]21C | inactive | inactive | inactive | inactive | inactive | inactive | inactive | inactive | inactive |
| C[N+]1(C)CCC(OC(=O)C(O)(c2ccccc2)C2CCCC2)C1 (stereo not drawn) | inactive | inactive | inactive | inactive | inactive | inactive | inactive | inactive |  |
